Measurements from PubChem BioAssay AID1159580 (chemical genetic matrix, 2015).
Several values for one entry are separate records, joined by “and”; a condition that tells them apart may be missing. Equal values may be shown once. Out of some 5,500 compounds screened, about 2,000 (36%) were called active. About 18% were inconclusive and are not listed. No stated cut-off is given here; in the data, active means normalized growth mostly below about 0.91 (no sharp cut-off); inconclusive means no clear call, values can overlap the other calls; inactive means mostly above about 0.92. Some of the results follow.

Test: chemical genetic growth profiling, strain panel (AID 1159580);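 further: tested at 20 µM; growth read once vehicle control cultures reached saturation at 30 °C; 1 = growth at the plate median or of vehicle wells; lower values mean less growth of the strain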
Conditions: S. cerevisiae deletion strains, growth OD

Measured: normalized growth

NC(=O)NC1NC(=O)NC1=O (configuration not stated)
inactive: locus YAL013W, strain DEP1, active compounds read low 0.994 | locus YAL021C, strain ccr4, active compounds read low 0.995 | locus YAL026C, strain drs2, active compounds read low 1 | locus YAL030W, strain snc1, active compounds read low 0.999 | locus YBL061C, strain skt5, active compounds read low 1 | locus YBR009C, strain hhf1, active compounds read low 0.999 | locus YBR021W, strain FUR4, active compounds read low 0.996 | locus YBR023C, strain chs3, active compounds read low 1 | locus YBR171W, strain sec66, active compounds read low 1.01 | locus YBR229C, strain ROT2, active compounds read low 0.987 | locus YBR231C, strain swc5, active compounds read low 0.996 | locus YBR279W, strain paf1, active compounds read low 1.01 | locus YCL011C, strain gbp2, active compounds read low 1.01 | locus YCL016C, strain dcc1, active compounds read low 1 | locus YCL029C, strain bik1, active compounds read low 0.976 | locus YCL061C, strain MRC1, active compounds read low 0.995 | locus YCL069W, strain vba3, active compounds read low 1.01 | locus YCR088W, strain abp1, active compounds read low 0.995 | locus YDL005C, strain med2, active compounds read low 1 | locus YDL035C, strain GPR1, active compounds read low 1.01 | locus YDL040C, strain nat1, active compounds read low 0.999 | locus YDL074C, strain BRE1, active compounds read low 1.01 | locus YDL101C, strain DUN1, active compounds read low 0.981 | locus YDL134C, strain PPH21, active compounds read low 0.982 | locus YDL185W, strain tfp1, active compounds read low 0.982 | locus YDL192W, strain arf1, active compounds read low 0.988 | locus YDR001C, strain nth1, active compounds read low 1.01 | locus YDR069C, strain doa4, active compounds read low 1 | locus YDR101C, strain arx1, active compounds read low 0.98 | locus YDR137W, strain rgp1, active compounds read low 0.991 | locus YDR150W, strain NUM1, active compounds read low 0.998 | locus YDR159W, strain sac3, active compounds read low 0.995 | locus YDR162C, strain NBP2, active compounds read low 0.992 | locus YDR195W, strain ref2 0.998 | locus YDR297W, strain sur2, active compounds read low 1.01 | locus YDR318W, strain mcm21, active compounds read low 0.986 | locus YDR334W, strain swr1, active compounds read low 1 | locus YDR335W, strain msn5, active compounds read low 1.01 | locus YDR388W, active compounds read low 0.979 | locus YDR392W, strain spt3, active compounds read low 0.958 | locus YDR502C, strain sam2, active compounds read low 1.02 | locus YEL003W, strain gim4, active compounds read low 1.01 | locus YEL037C, strain rad23, active compounds read low 1.01 | locus YEL061C, strain CIN8 (second series), active compounds read low 1.01 | locus YEL061C, strain CIN8, active compounds read low 1 | locus YER015W, strain faa2, active compounds read low 1 | locus YER016W, strain bim1, active compounds read low 1.01 | locus YER110C, active compounds read low 0.979 | locus YER111C, strain swi4, active compounds read low 1.01 | locus YER155C, strain BEM2 (second series), active compounds read low 1.01 | locus YER155C, strain BEM2, active compounds read low 0.997 | locus YER167W, strain BCK2, active compounds read low 1 | locus YFR010W, strain ubp6, active compounds read low 1.01 | locus YGL078C, strain dbp3, active compounds read low 0.989 | locus YGL086W, strain mad1, active compounds read low 0.999 | locus YGL167C, strain pmr1, active compounds read low 1 | locus YGL173C, strain kem1, active compounds read low 1 | locus YGL227W, strain vid30, active compounds read low 1 | locus YGL240W, strain doc1, active compounds read low 0.996 | locus YGL248W, strain PDE1, active compounds read low 0.986 | locus YGL253W, strain hxk2, active compounds read low 1 | locus YGR078C, strain PAC10, active compounds read low 0.987 | locus YGR135W, strain pre9, active compounds read low 0.998 | locus YGR229C, strain SMI1, active compounds read low 1.01 | locus YGR252W, strain gcn5, active compounds read low 1.13 | locus YHR013C, strain ard1, active compounds read low 1.01 | locus YHR027C, strain rpn1, active compounds read low 1 | locus YHR030C, strain SLT2, active compounds read low 0.994 and 1.03 | locus YHR079C, strain IRE1 (second series), active compounds read low 0.972 | locus YHR079C, strain IRE1, active compounds read low 1.02 | locus YHR094C, strain hxt1, active compounds read low 0.983 | locus YHR129C, strain ARP1, active compounds read low 0.983 | locus YHR142W, strain chs7, active compounds read low 1.01 | locus YHR200W, strain rpn10, active compounds read low 0.988 | locus YIL066C, strain RNR3, active compounds read low 0.994 | locus YIL073C, strain SPO22, active compounds read low 0.998 | locus YIL125W, strain kgd1, active compounds read low 0.999 | locus YIR030C, strain dcg1, active compounds read low 0.984 | locus YJL092W, strain hpr5, active compounds read low 1 | locus YJL095W, strain BCK1 (second series), active compounds read low 1 | locus YJL095W, strain BCK1, active compounds read low 0.98 and 1.03 | locus YJL115W, strain asf1, active compounds read low 0.997 | locus YJL129C, strain trk1, active compounds read low 0.997 | locus YJL134W, strain LCB3, active compounds read low 0.991 | locus YJL154C, strain vps35, active compounds read low 1.01 | locus YJL164C, strain tpk1, active compounds read low 1 | locus YJL166W, strain qcr8, active compounds read low 0.993 | locus YJL168C, strain set2, active compounds read low 0.98 | locus YJL187C, strain SWE1 (second series), active compounds read low 0.979 | locus YJL187C, strain SWE1, active compounds read low 1 | locus YJR043C, strain POL32, active compounds read low 0.979 | locus YJR066W, strain TOR1, active compounds read low 0.984
